# About 2,200 (0.71%) of roughly 310,000 compounds showed an effect of 50% or more. Effects have a minus sign here. This excerpt belongs to a sample that is enriched for strong results.
# Target: human ether-à-go-go-related gene (hERG) potassium channel (human, UniProt Q12809)
# Experiment: primary screen, population patch clamp on CHO cells stably expressing hERG; higher = less effect of the substance
# human ether-à-go-go-related gene (hERG) potassium channel, sequence (Q12809 whole entry, looked up): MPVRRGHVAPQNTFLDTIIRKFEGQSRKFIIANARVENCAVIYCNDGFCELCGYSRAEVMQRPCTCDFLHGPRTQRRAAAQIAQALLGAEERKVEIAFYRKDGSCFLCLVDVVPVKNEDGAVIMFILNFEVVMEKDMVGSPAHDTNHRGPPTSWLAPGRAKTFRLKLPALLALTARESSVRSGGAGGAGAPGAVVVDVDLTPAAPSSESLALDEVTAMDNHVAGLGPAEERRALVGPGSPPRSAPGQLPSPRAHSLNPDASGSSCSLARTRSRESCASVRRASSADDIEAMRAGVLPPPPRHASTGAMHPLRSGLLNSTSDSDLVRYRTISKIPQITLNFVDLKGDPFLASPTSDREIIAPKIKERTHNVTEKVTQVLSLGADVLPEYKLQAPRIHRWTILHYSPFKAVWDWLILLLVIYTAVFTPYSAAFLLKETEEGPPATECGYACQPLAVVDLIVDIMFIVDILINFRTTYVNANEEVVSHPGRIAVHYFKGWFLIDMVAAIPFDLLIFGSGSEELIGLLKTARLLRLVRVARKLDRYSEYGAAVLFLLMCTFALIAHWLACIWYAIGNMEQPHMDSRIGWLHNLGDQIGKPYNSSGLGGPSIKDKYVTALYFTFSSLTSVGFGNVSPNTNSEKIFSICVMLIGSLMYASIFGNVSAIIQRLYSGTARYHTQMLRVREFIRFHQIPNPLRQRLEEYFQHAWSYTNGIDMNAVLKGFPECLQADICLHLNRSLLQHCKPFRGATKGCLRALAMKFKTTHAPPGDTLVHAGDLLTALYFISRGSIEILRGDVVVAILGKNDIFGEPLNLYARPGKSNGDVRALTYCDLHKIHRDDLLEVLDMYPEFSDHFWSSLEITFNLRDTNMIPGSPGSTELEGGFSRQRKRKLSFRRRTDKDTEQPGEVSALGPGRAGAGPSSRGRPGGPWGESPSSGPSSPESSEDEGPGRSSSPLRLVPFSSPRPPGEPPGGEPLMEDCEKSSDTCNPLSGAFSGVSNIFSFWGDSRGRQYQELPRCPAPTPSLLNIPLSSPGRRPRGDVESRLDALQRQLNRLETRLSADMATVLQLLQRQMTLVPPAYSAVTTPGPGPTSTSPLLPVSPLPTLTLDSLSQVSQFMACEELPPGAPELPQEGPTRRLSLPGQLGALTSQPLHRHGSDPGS
row,Structure (SMILES),"hERG current change (%, negative = inhibition) at 1uM"
1,O=C(Nn1c(O)c(C=C2N=c3ccccc3=N2)sc1=S)c1ccccc1Cl,0.388%
2,COc1ccc(OC)c(S(=O)(=O)NCC(=O)NC2CCCCCC2)c1,16%
3,CCc1ccc(/C=C(/C#N)C(N)=S)s1,15%
4,O=C(O)CSc1nnc(SCc2cccc3ccccc23)s1,6.81%
5,CCOC(=O)N1CCN(c2c(NCCCN(C)c3ccccc3)c(=O)c2=O)CC1,9.53%
6,O=C(CN1CCN(Cc2ccccc2)CC1)Nc1ccccc1-c1ccccc1,-39.6%
7,CC(C)N(C)CCOC(=O)/C=C/c1ccccc1.Cl,12%
8,O=C(NCCNC(=O)c1ccc(-c2ccc(Cl)c(Cl)c2)o1)c1cnccn1,-54.4%
9,C=CCOc1ccccc1CNCCc1ccc(S(N)(=O)=O)cc1.Cl,-6.97%
10,O=C(Cn1ncc2c1-c1ccccc1OC2)N1CCN(Cc2ccc3c(c2)OCO3)CC1,-31%
11,CCCN1Cc2cccc(C(=O)NCc3ccc(C)cc3)c2C1=O,-4.32%
12,Cc1cc(C)nc(N2CCC(C(=O)NCc3ccco3)CC2)n1,1.22%
13,O=C(NCCN1CCOCC1)/C(=C\c1ccc(Br)cc1)NC(=O)c1cccs1,-54%
14,O=c1c2ccccc2nc(SCCN2CCCCC2)n1CCc1ccccc1,-10%
15,COc1ccc(CC2(CO)CCN(Cc3cnn(-c4ccc(F)cc4)c3)CC2)cc1,-79.2%
16,O=C(Nc1ccccc1N1CCOCC1)c1cccc([N+](=O)[O-])c1,2.37%
17,CCOc1ccc(-c2cn3ccccc3n2)cc1,-1.48%
18,CCCC(c1nnnn1C1CCCCC1)N1CCN(C2CCCC2)CC1.Cl (centres unmarked),-16.6%
19,CCn1cc(C(=O)NCCCN2CCC(C)CC2)c(=O)c2cc(S(=O)(=O)N(C)C3CCCCC3)ccc21,-74%
20,N#Cc1nc(Cc2ccccc2)oc1N1CCCC1,4.79%

row,Structure (SMILES),"hERG current change (%, negative = inhibition) at 1uM"
1,O=C(NC1CC2CCCC(C1)N2S(=O)(=O)c1ccccc1)c1ccccc1 (centres unmarked),-9.46%
2,CN(CC1CCN(CCc2cccc(C(F)(F)F)c2)CC1)C(=O)c1ccc(F)cc1,-60%
3,Cl.OC(CN1C2=NCCN2c2ccccc21)c1ccc2c(c1)OCO2 (centres unmarked),-27.7%
4,NC(=O)c1ccc(NC(=O)c2cccc(Oc3ccccc3)c2)cc1,12.5%
5,O=C(c1ccc(C(F)(F)F)cc1)C1CCCN(Cc2ccncc2)C1 (centres unmarked),-7.99%
6,COc1ccc(CN2C3CCCC2CC(NC(=O)Nc2ccccc2)C3)cc1 (centres unmarked),-64%
7,Cc1ccccc1CSc1nnc(-c2ccccn2)n1C,10.8%
8,CCCCNC(=O)CCc1nc2cccnc2n1Cc1ccccc1,-34.7%
9,O=c1[nH]c(Cn2nnc(-c3ccccc3)n2)nc2scc(-c3ccccc3)c12,13.1%
10,CN(C)C(=O)CN1CCN(Cc2nc(CC3CC3)no2)CC1,7.17%
11,CCN(C(=O)CSc1nc2cc(Cl)ccc2c(=O)n1Cc1ccco1)C1CCS(=O)(=O)C1 (centres unmarked),-70.2%
12,Cc1cc(N2CCN(C(=O)c3ccco3)CC2)c2ccccc2n1,-68.6%
13,O=C1CCCN1CCCNS(=O)(=O)c1ccc(F)c(F)c1,13.5%
14,Cc1cc(N2CCN(S(=O)(=O)c3ccc(Cl)cc3)CC2)c2ccccc2n1,-80.8%
15,O=C(NCCc1ccccc1)c1cnc2ccccn2c1=O,8.72%
16,CCOC(=O)C1(Cc2ccccc2C(F)(F)F)CCN(C(C)CCn2cccn2)CC1 (centres unmarked),-40.8%
17,O=C(Nc1ccncc1)C1COc2ccccc2O1 (centres unmarked),1.88%
18,Cc1cc2c(=O)n(Cc3ccco3)c(SCC(=O)NCc3ccco3)nc2s1,-0.915%
19,CC(C)CCNC(=O)c1c(N)n(Cc2ccc3c(c2)OCO3)c2nc3ccccc3nc12,11.9%
20,Cc1occc1C(=O)N1CCN(c2ccc([N+](=O)[O-])cc2)CC1,-45.8%

row,Structure (SMILES),"hERG current change (%, negative = inhibition) at 1uM"
1,C/C=C(\C)C(=O)NCCN1C2=NC[C@H](Cc3ccc(O)cc3)N2C[C@@H]1Cc1ccc(OC)cc1,10.6%
2,Cc1ccccc1CC1(CO)CCCN(C(=O)c2ccccc2Cl)C1 (centres unmarked),-70.4%
3,COc1ccc(-c2n[nH]c(C)c2-c2ccc(Cl)cc2)c(O)c1,10.2%
4,CC1C(=O)CC(c2ccccc2)NC1c1ccccc1 (centres unmarked),3.38%
5,CCCCOc1ccc(C(O)(CCC)CCN2CCOCC2)cc1 (centres unmarked),-11%
6,CC(C)c1ccc(N(CC(=O)Nc2ccc(S(=O)(=O)N3CCOCC3)cc2)S(C)(=O)=O)cc1,21.3%
7,CC(=O)c1c(N2CCN(c3ccc(F)cc3)CC2)nc(=S)n(-c2ccccc2)c1C,-69.3%
8,C1CCN(c2nc(N3CCCCC3)nc(N3CCNCC3)n2)CC1,2.68%
9,COc1c2c(cc3c1C(CC(O)Cc1ccccc1)N(C)CC3)OCO2 (centres unmarked),-14%
10,N#CCCn1cc(C(=O)Nc2ccc(F)cc2)c(-c2ccc([N+](=O)[O-])cc2)n1,6.48%
11,O=C(NC1CC2CCCC(C1)N2Cc1cccs1)N1CCOCC1 (centres unmarked),3.19%
12,CCN1CCN(c2nc(Nc3cccc(OC)c3)nc(N)c2[N+](=O)[O-])CC1,-60.6%
13,Cc1ccc(-c2nn3nnnc3c3ccccc23)cc1C,-5.22%
14,c1ccc(CN2CCC(Nc3nc(-c4cccnc4)nc4ccccc34)CC2)cc1,-74.6%
15,COc1ccc2oc3cc(C)[n+]([O-])c(-c4ccc(Br)cc4)c3c2c1,4.46%
16,COc1ccc(CCn2c(=N)c(C(=O)NCC3CCCO3)cc3c(=O)n4cccc(C)c4nc32)cc1OC (centres unmarked),-87.1%
17,O=C(c1ccc2c(c1)OCCO2)N1CCN(c2ccc([N+](=O)[O-])cc2)CC1,1.16%
18,COc1ccc(C(=O)C[n+]2cn(C(F)F)c3ccccc32)c(F)c1.[Br-],-0.738%
19,O=C(Nc1ccc2oc(=O)ccc2c1)c1cccnc1Cl,-2.76%

# — paper PMC4336329 (PLoS ONE, 2015)
